# Target: RUNX1 (Homo sapiens, UniProt Q01196 1-453)
# Assay: custom PBM; custom protein-binding microarray; buffer, salt, pH and temperature not stated; high values mean tight binding
# Conditions: dsDNA, one strand shown
# Chain of RUNX1 (Q01196 whole entry): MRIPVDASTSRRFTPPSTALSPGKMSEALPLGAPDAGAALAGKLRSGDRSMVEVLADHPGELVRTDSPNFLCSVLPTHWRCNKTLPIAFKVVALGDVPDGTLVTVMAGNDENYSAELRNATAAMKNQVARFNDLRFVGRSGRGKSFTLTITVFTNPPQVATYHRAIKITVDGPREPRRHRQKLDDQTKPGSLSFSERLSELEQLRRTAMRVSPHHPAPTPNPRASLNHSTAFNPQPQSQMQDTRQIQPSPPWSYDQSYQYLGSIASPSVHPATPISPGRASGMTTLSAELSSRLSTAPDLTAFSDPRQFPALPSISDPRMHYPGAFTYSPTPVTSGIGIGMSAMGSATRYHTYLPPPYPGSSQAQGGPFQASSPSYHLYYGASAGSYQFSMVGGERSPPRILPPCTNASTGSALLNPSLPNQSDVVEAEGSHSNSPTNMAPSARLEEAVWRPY
row,Sequence,binding signal
1,CGCGCACTCGGTGGTTGCGCACATACGCACACATACACATACACACATACACATACGCAC,11 log fluorescence intensity
2,GCGCACATTTCCCGTAAAGCATACACGCACACATACACATACACACATACACATACGCAC,11 log fluorescence intensity
3,GCATACGGCTGGCGTCAGCCACATACGCACACATACACATACACACATACACATACGCAC,11 log fluorescence intensity
4,GCATACGGCAGACGTCAGCCACATACGCACACATACACATACACACATACACATACGCAC,11 log fluorescence intensity
5,GCATACGGCTGTCGTCAGCCACATACGCACACATACACATACACACATACACATACGCAC,10.9 log fluorescence intensity
6,CGCGCACTCTGTGGCTGCGCACATACGCACACATACACATACACACATACACATACGCAC,10.9 log fluorescence intensity
7,GCGCACCTTTCCCGTAAATCATACACGCACACATACACATACACACATACACATACGCAC,10.9 log fluorescence intensity
8,CGCGCACTATGTGGTTGCGCACATACGCACACATACACATACACACATACACATACGCAC,11.3 log fluorescence intensity
9,GCGCACATTCCCCGTAAATCATACACGCACACATACACATACACACATACACATACGCAC,11 log fluorescence intensity
10,GCATACGGCTGACGTCCGCCACATACGCACACATACACATACACACATACACATACGCAC,10.9 log fluorescence intensity
11,GCGCACATTTCCCGTACATCATACACGCACACATACACATACACACATACACATACGCAC,11 log fluorescence intensity
12,CGCGCGCTCTGTGGTTGCGCACATACGCACACATACACATACACACATACACATACGCAC,11.2 log fluorescence intensity
13,GCATACGGCTCACGTCAGCCACATACGCACACATACACATACACACATACACATACGCAC,10.9 log fluorescence intensity
14,GCGCACATTTCCCGTAAATGATACACGCACACATACACATACACACATACACATACGCAC,10.9 log fluorescence intensity
15,GCATACGGCTGACGTCAACCACATACGCACACATACACATACACACATACACATACGCAC,11 log fluorescence intensity
16,GCATACGGCTGACGTCGGCCACATACGCACACATACACATACACACATACACATACGCAC,11 log fluorescence intensity
17,CGCGCACTCTGTGGTCGCGCACATACGCACACATACACATACACACATACACATACGCAC,11.3 log fluorescence intensity
18,GCATACGGCTGACGTAAGCCACATACGCACACATACACATACACACATACACATACGCAC,11 log fluorescence intensity
